Laboratory results as given in PubChem BioAssay.
Calls of active or inactive are those of the source. Unless noted, how the calls were made is not given here.

Key:
[1] = anti-His antibody binders, primary screen, artefact control for SMM control protein annotation, biochemical, small-molecule microarray, 635 nm fluorescence (AID 1128); conditions: anti-His Alexa647 antibody binding, higher = more signal;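 further: score merges feature fluorescence with signal-to-noise for each printed compound spot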
[2] = tested on: Human papillomavirus type 1a E7 protein (residues 1-88); test: HPV1a E7 small-molecule binders, primary screen, biochemical, small-molecule microarray, residues 1-88, 635 nm (AID 1129); conditions: small-molecule microarray binding, fluorescence 635 nm; higher = more signal
[3] = target: Focal adhesion kinase 1 (Homo sapiens) (UniProt Q05397); test: small-molecule microarray binders of FAK, primary screen, biochemical, 635/667 nm fluorescence, BSA, DTT (AID 1130); conditions: PTK2 binding, 635 nm fluorescence, higher = more signal;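 further: composite of spot emission at 667 nm and signal to noise over triplicate slides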
[4] = tested on: Fibrinogen (Alexa647-labelled); test: fibrinogen binders on compound microarrays, profiling panel, artefact control for SMM control-protein annotation, biochemical, small-molecule microarray, 635/667 nm fluorescence (AID 1131); conditions: fibrinogen-A647 binding fluorescence, higher = more signal;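 further: z-score merges 667 nm fluorescence with per-spot signal-to-noise over triplicate slides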
[5] = target: Follistatin (Homo sapiens) (UniProt P19883); test: follistatin binders on small-molecule microarrays, primary screen, biochemical, small-molecule microarray, 635/667 nm fluorescence (AID 1132); conditions: FST binding, 635 nm fluorescence, higher = more signal
[6] = target: Fibroblast growth factor 2 (Homo sapiens) (UniProt P09038); test: FGF2 binders on small-molecule microarrays, primary screen, biochemical, small-molecule microarray, 635/667 nm fluorescence (AID 1133); conditions: small-molecule microarray binding, FGF2, fluorescence 635/667; higher = more signal
[7] = mitochondrial membrane potential change in A549 cells, profiling panel, cell-based, JC-1 fluorescence, basal, 24 h, 100 nL (AID 1138); conditions: higher = more signal;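 further: A549 lung adenocarcinoma cells under basal conditions with no added stimulus; test concentration not given here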
Lefty1 = Lefty1 binders on small-molecule microarrays, primary screen, biochemical, small-molecule microarray, 635/667 nm fluorescence (AID 1139); conditions: small-molecule microarray binding, fluorescence 635/667; higher = more signal
[8] = tested on: wheat germ agglutinin (Triticum aestivum), Alexa647-labelled; test: wheat germ agglutinin binders on compound microarrays, profiling panel, artefact control for SMM control-protein annotation, biochemical, small-molecule microarray, 635/667 nm fluorescence (AID 1140); conditions: WGA-A647 binding, 635 nm fluorescence, higher = more signal;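 further: score merges 667 nm feature emission with signal to noise over triplicate slides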
[9] = target: Luciferin 4-monooxygenase (Photinus pyralis) (UniProt P08659); test: firefly luciferase enzyme inhibitors, primary screen, biochemical, luminescence, purified enzyme, 2006 set (AID 1141); conditions: SteadyGlo luminescence, 30 min, higher = more signal, called active from +8 up or from −8 down;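 further: cell-free assay with purified firefly luciferase at 100 ng per well in PBS; test concentration not given here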
[10] = tested on: Wnt5a (protein binding on small-molecule microarray); test: Wnt5a binders on small-molecule microarray, primary screen, biophysical, 635/667 nm fluorescence (AID 1142); conditions: 635 nm fluorescence, higher = more signal;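 further: fluorescence read at 667 nm with signal to noise per printed feature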
[11] = cell viability in Huh7 cells, primary screen, cytotoxicity control for HCV replication inhibitor project, CellTiter-Glo luminescence, basal, 48 h (AID 1143); conditions: Huh7 HCV replicon, higher = more signal, called active from +8 up or from −8 down;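 further: Huh7 hepatoma cells carrying a hepatitis C replication reporter with no stimulus; test concentration not given here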
[12] = P. aeruginosa biofilm formation inhibitors, primary screen, PAO1 strain, BacTiter-Glo luminescence, LB-PBS (AID 1144); conditions: 12 h, higher = more signal
[13] = CREB reporter modulators without forskolin, primary screen, cell-based, PC12, CRE-LacZ reporter, unstimulated (AID 1145); conditions: no forskolin, luminescence, 4.5 h, higher = more signal, called active from +8 up or from −8 down
[14] = CREB reporter modulators under forskolin, primary screen, cell-based, PC12, CRE-LacZ reporter, forskolin-stimulated (AID 1146); conditions: luminescence, 4.5 h, higher = more signal, called active from +8 up or from −8 down;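 further: PC12 cells with 6xCRE LacZ reporter stimulated by forskolin 10 µM; beta-galactosidase reporter signal reflecting CREB driven transcription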
[15] = target: Streptavidin (Streptomyces avidinii) (UniProt P22629); test: streptavidin binders on small-molecule microarray, primary screen, artefact control for SMM compound annotation, biophysical, 635/667 nm fluorescence (AID 1147); conditions: streptavidin binding, higher = more signal;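 further: signal reflects streptavidin binding to arrayed compounds as a control protein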
[16] = small-molecule binders of probe aInhba, primary screen, biochemical, small-molecule microarray, 635/667 nm fluorescence (AID 1148); conditions: higher = more signal;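 further: score merges 667nm spot fluorescence with signal-to-noise for antibody binding to printed compounds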
Torsin-1A (Homo sapiens) [17] = target: Torsin-1A (Homo sapiens) (UniProt O14656); test: torsin A binders from cell lysate, primary screen, small-molecule microarray, wild-type, 635/667 nm (AID 1149); conditions: COS7 hTOR1A-WT lysate, 635 nm fluorescence, higher = more signal
Torsin-1A (Homo sapiens) [18] = target: Torsin-1A (Homo sapiens) (UniProt O14656); test: small-molecule binders of mutant TOR1A in lysate, primary screen, cell lysate, small-molecule microarray, COS7 lysate, 635/667 nm fluorescence (AID 1150); conditions: COS7 hTOR1A mutant lysate, 635 nm fluorescence, higher = more signal;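 further: score pools 667 nm emission and signal to noise measuring lysate protein binding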
[19] = tested on: Sonic hedgehog protein (Shh); test: small-molecule binders of Shh protein, primary screen, biochemical, small-molecule microarray, 635/667 nm fluorescence (AID 1151); conditions: small-molecule microarray binding, 635 nm fluorescence; higher = more signal;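 further: Shh protein binding to compounds spotted on small-molecule microarray slides; score combines spot fluorescence intensity with signal-to-noise across triplicate slides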

Sequence of Fibroblast growth factor 2 (Homo sapiens) (P09038 whole entry, looked up): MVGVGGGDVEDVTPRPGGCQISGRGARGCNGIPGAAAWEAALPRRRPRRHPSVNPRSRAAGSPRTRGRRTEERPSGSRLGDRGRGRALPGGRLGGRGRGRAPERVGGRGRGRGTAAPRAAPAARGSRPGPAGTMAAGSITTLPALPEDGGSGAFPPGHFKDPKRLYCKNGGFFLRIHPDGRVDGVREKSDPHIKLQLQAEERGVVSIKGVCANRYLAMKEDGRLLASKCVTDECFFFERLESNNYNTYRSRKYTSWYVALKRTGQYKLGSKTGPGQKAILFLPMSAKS
Sequence of Focal adhesion kinase 1 (Homo sapiens) (Q05397 whole entry, looked up): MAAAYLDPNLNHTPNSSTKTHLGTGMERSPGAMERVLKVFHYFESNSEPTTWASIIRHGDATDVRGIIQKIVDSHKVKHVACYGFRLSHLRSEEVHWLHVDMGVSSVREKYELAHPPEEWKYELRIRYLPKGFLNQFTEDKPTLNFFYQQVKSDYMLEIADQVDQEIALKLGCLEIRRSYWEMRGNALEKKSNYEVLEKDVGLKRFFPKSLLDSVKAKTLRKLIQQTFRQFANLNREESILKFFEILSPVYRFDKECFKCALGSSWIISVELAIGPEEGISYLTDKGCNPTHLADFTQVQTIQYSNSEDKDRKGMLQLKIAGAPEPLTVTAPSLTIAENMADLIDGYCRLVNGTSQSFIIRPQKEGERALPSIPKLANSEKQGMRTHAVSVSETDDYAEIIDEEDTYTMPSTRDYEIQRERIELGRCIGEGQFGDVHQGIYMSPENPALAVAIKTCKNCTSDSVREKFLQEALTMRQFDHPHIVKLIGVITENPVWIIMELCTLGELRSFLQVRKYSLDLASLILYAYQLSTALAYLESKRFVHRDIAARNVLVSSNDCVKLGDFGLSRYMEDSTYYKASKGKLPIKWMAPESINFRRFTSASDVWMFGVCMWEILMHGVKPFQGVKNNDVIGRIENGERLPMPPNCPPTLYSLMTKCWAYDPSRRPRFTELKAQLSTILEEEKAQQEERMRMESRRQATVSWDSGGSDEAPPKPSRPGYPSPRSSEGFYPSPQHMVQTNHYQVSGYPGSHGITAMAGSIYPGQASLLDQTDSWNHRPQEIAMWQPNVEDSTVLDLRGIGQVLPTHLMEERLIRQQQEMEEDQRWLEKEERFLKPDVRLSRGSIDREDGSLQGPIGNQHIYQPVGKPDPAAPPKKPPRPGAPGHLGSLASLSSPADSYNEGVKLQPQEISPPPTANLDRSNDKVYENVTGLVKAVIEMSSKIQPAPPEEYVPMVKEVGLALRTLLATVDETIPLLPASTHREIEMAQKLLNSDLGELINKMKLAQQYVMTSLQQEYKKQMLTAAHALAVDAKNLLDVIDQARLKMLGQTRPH
Sequence of Follistatin (Homo sapiens) (P19883 whole entry, looked up): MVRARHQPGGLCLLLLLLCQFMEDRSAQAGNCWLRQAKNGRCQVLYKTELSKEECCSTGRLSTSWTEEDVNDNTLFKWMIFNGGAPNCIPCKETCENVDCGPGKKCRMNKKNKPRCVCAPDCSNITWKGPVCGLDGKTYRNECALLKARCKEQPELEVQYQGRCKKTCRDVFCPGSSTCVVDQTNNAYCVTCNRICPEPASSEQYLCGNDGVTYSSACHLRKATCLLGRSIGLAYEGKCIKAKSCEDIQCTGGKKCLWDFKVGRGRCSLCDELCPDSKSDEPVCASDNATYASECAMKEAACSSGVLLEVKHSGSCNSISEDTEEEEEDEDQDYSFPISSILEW
Sequence of Streptavidin (Streptomyces avidinii) (P22629 whole entry, looked up): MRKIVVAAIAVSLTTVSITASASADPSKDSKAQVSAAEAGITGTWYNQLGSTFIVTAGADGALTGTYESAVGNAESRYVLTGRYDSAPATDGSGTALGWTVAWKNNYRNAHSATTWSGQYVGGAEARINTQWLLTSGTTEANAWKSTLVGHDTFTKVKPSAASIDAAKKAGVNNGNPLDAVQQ
Sequence of Luciferin 4-monooxygenase (Photinus pyralis) (P08659 whole entry, looked up): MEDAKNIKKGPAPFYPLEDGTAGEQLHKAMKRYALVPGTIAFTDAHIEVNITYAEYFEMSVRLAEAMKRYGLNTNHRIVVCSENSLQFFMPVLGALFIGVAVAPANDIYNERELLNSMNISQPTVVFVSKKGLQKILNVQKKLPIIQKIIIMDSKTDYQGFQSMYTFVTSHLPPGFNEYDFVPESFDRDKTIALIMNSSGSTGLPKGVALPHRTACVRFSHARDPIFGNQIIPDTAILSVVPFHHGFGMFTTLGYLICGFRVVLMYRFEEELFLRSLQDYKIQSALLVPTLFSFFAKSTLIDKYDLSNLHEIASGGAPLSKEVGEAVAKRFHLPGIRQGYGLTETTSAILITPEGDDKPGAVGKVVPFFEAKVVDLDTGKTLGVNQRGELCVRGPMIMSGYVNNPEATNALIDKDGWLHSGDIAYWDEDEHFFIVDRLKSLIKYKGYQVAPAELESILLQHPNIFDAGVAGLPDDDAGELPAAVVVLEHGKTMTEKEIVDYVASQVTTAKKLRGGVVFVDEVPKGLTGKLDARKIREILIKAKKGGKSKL
Sequence of Torsin-1A (Homo sapiens) (O14656 whole entry, looked up): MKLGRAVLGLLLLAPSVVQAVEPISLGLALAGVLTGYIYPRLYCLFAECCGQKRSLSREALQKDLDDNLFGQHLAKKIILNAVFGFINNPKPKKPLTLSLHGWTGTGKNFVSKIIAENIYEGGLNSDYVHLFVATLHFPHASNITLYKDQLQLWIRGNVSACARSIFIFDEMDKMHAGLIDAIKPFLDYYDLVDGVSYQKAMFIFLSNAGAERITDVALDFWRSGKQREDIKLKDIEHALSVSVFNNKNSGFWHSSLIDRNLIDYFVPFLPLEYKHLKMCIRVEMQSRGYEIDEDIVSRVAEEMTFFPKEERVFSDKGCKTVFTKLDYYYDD

Question: Which composite z-score [1] does the source give for `C=C(COC)/C(=C/C[C@@H](OC(C)=O)c1ccc(CO)o1)c1cc(C(=O)OC)ccc1OC` here?
Answer: The composite z-score was 0.291.

Question: And the composite z-score [2]?
Answer: The composite z-score was 0.091.

Question: And the composite z-score [3]?
Answer: Its composite z-score is -0.198.

Question: And the composite z-score [4]?
Answer: Its composite z-score is -0.341.

Question: What about the composite z-score [5] of the same compound?
Answer: The composite z-score was 0.758.

Question: What about the composite z-score [6] of the same compound?
Answer: Its composite z-score is -0.314.

Question: What about the z-score [7] of the same compound?
Answer: Its z-score is 0.173.

Question: And the composite z-score (Lefty1)?
Answer: Its composite z-score is 0.933.

Question: And the composite z-score [8]?
Answer: The composite z-score was -0.188.

Question: What about the z-score [9] of the same compound?
Answer: The z-score was -1.53 (inactive).

Question: And the composite z-score [10]?
Answer: Its composite z-score is -0.0561.

Question: And the z-score [11]?
Answer: The z-score was 0.0759 (inactive).

Question: And the z-score [12]?
Answer: The z-score was -0.921 (inactive).

Question: And the z-score [13]?
Answer: The z-score was -0.0602 (inactive).

Question: And the z-score [14]?
Answer: Its z-score is 1.12 (inactive).

Question: What about the composite z-score [15] of the same compound?
Answer: Its composite z-score is -0.367.

Question: And the composite z-score [16]?
Answer: The composite z-score was -0.0933.

Question: What about the composite z-score (Torsin-1A (Homo sapiens) [17]) of the same compound?
Answer: Its composite z-score is -0.5.

Question: What about the composite z-score (Torsin-1A (Homo sapiens) [18]) of the same compound?
Answer: The composite z-score was 0.666.

Question: What about the composite z-score [19] of the same compound?
Answer: Its composite z-score is 1.64.

Question: What does the source list for `O=C1C2C=CC(C(O)c3ccc4c(c3)OCO4)N(Nc3ccccc3)C2C(=O)N1c1ccccc1` (stereo not given)?
Answer: composite z-score [1]: 0.496; composite z-score [2]: 1.21; composite z-score [3]: 0.617; composite z-score [4]: 0.979; composite z-score [5]: 1.03; composite z-score [6]: -0.337; z-score [7]: 0.279; composite z-score (Lefty1): 0.153; composite z-score [8]: 0.942; z-score [9]: 0.465 (inactive); composite z-score [10]: 0.096; z-score [11]: -0.924 (inactive); z-score [12]: -0.648 (inactive); z-score [13]: 0.44 (inactive); z-score [14]: 0.993 (inactive); composite z-score [15]: 1.52; composite z-score [16]: 0.143; composite z-score (Torsin-1A (Homo sapiens) [17]): -0.277; composite z-score (Torsin-1A (Homo sapiens) [18]): 0.426; composite z-score [19]: 0.0743

Question: With `COCC(=C=CC[C@@H](O)c1cccc(OCCO)c1)CCO` as the compound, how does the composite z-score [1] read?
Answer: The composite z-score was -0.128.

Question: What about the composite z-score [2] of the same compound?
Answer: Its composite z-score is -0.113.

Question: What about the composite z-score [3] of the same compound?
Answer: Its composite z-score is -0.128.

Question: What about the composite z-score [4] of the same compound?
Answer: Its composite z-score is 0.984.

Question: What about the composite z-score [5] of the same compound?
Answer: Its composite z-score is 0.734.

Question: And the composite z-score [6]?
Answer: The composite z-score was 0.377.

Question: And the z-score [7]?
Answer: Its z-score is 0.293.

Question: And the composite z-score (Lefty1)?
Answer: The composite z-score was 0.565.

Question: And the composite z-score [8]?
Answer: Its composite z-score is 1.1.

Question: What about the z-score [9] of the same compound?
Answer: The z-score was -1.31 (inactive).

Question: What about the composite z-score [10] of the same compound?
Answer: Its composite z-score is 0.332.

Question: What about the z-score [11] of the same compound?
Answer: Its z-score is -0.35 (inactive).

Question: And the z-score [12]?
Answer: Its z-score is 0.65 (inactive).

Question: And the z-score [13]?
Answer: Its z-score is -0.205 (inactive).

Question: And the z-score [14]?
Answer: Its z-score is 0.671 (inactive).

Question: And the composite z-score [15]?
Answer: The composite z-score was 0.105.

Question: What about the composite z-score [16] of the same compound?
Answer: The composite z-score was 0.0051.

Question: What about the composite z-score (Torsin-1A (Homo sapiens) [17]) of the same compound?
Answer: Its composite z-score is 1.96.

Question: What about the composite z-score (Torsin-1A (Homo sapiens) [18]) of the same compound?
Answer: The composite z-score was 0.675.

Question: What about the composite z-score [19] of the same compound?
Answer: The composite z-score was 1.23.
